From PubChem
Only some compounds are listed: those with a hit (about 11% of all), similar ones and a draw of the others.
SW480 rerep: induces DNA re-replication in SW480 colon adenocarcinoma cells. Potency, µM (series often up to 46.1 µM), most hits filed as activators. 340,000 compounds, 1.8% hits. SW480 DNA re-replication, Hoechst DNA content imaging, 48 h; note: nearly all actives have a fitted effect of over 55% in size
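Per well, 250 cells were exposed to pinned compound for 48 hr. Nuclear DNA was visualised with Hoechst (40 min, 37 C) and total object intensity recorded by fluorescence scanning.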
RORg inh: inhibitors of mouse ROR gamma transcriptional activity; 310,000 compounds, 5.4% hits; P51450; Drosophila S2 Gal4-RORgamma UAS-luciferase reporter, 20 h; Potency, µM (top dose mostly 53.6 µM), most hits filed as inhibitors; note: nearly all actives have a fitted effect of over 60% in size
Target sequence (P51450 whole entry, looked up, the tested form may be a part): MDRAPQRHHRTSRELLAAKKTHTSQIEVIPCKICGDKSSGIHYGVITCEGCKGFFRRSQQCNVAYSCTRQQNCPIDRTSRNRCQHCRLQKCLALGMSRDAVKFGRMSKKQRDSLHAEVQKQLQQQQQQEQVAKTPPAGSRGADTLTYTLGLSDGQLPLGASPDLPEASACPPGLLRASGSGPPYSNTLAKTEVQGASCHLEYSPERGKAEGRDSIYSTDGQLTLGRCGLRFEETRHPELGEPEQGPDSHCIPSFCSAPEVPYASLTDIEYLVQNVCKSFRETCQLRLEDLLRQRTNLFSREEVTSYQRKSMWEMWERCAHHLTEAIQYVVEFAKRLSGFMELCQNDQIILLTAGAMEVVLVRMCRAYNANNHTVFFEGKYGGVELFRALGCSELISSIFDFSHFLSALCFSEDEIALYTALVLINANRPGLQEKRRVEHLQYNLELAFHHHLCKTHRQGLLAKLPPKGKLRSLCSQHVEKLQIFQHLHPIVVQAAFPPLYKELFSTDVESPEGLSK
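Luminescence from a UAS-regulated Photinus luciferase reporter in stably transfected Drosophila Schneider cells is measured; decreased signal marks ROR gamma inhibition. Fusion expression is induced by 700 uM copper sulfate for 20 hr.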
Gal4-VP16 FLuc: counter-screen for ROR gamma inhibitors: Gal4-VP16 reporter; Drosophila S2 Gal4-VP16 UAS-luciferase, luminescence, 20 h; Potency, µM (doses to about 53.6 µM), hits mostly inhibitors; 310,000 compounds, 3.5% hits; AID 2546;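 note: Gal4-VP16 expression switched on by copper sulfate through the metallothionein promoter; nearly all actives have a fitted effect of over 50% in size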
MCF10A rerep: inducers of DNA re-replication in MCF 10A breast cells. MCF 10A DNA re-replication, Hoechst nuclear intensity, 48 h. Potency, µM (top dose mostly 46.1 µM), actives largely listed as activators. 350,000 compounds, 2.9% hits; note: nearly all actives have a fitted effect of over 50% in size
IL1B secr inh: inhibitors of inflammasome signaling (IL-1 beta secretion); THP-1 LPS/ATP IL-1B secretion, AlphaLISA, 16 h; active compounds read low; activity change, % at 57.5 µM; 360,000 compounds, 4.7% hits; in the data active = activity change below about -50%; inconclusive = mostly about -30% to -49%
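THP-1 cells pretreated 1 hr with compounds (up to 57.5 uM final), then stimulated with LPS (250 ng/mL final) plus ATP (1.25 mM final); secreted IL-1B measured by AlphaLISA after 16 hr, decreased signal indicating inhibition.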
Hits are given with their value; – = inactive; ? = inconclusive; · = no result shown; [ ] = dose if it differs, or a comment. Unless noted, calls come from the whole dose curve; as a rule, active = well fitted curve in the direction sought with a large enough effect; inconclusive = small, poorly fitted or top-dose-only effect, or another doubt; inactive = no such curve, though single readings can be large; an effect the other way counts as inactive or inconclusive.

SMILES	SW480 rerep	RORg inh	Gal4-VP16 FLuc	MCF10A rerep	IL1B secr inh
O=C(/C=C\c1cn(-c2ccccc2)nc1-c1ccc2c(c1)OCCO2)N1CCOCC1	–	–	–	18.4µM	–
Cc1nnc(NC(=O)c2cc(S(=O)(=O)N3CCCCC3)ccc2Cl)s1	–	–	–	–	–
COC(=O)CSc1nc2ccc(NC(C)=O)cc2s1	–	–	–	–	-53
COCCNC(=S)NNC(=O)c1cc(-c2cccnc2)nc2ccccc12	–	13µM	?	–	–
CCOC(=O)c1cc(OC)c2cccc(CN3CCCC(C)(C(=O)NCCOC)C3)c2c1 (stereo unspecified)	·	·	·	·	–
Cc1ccc(C(=O)Nc2ccccc2N2CCOCC2)cc1S(=O)(=O)N1CCOCC1	–	·	·	?	–
CC1CCN(C(=O)COC(=O)c2ccc([N+](=O)[O-])o2)CC1	21µM	·	·	–	?
O=C(CCCN1C(=O)/C(=C/c2ccccc2)SC1=S)N1CCOCC1	–	–	?	–	-95.7
CC(C)=NOCc1ccc(-c2cc(-c3ccccc3)no2)cc1	·	–[10 µM]	–[10 µM]	·	·
Clc1ccc(-c2noc(CN(Cc3ccccn3)CC3CCCO3)n2)cc1 (stereo unspecified)	–	3.98µM	–	–	–
COc1ccc(CCN(C)C(=O)c2c(C)nn(-c3ccccc3)c2C)cc1OC	–	–	–	–	–
O=C(c1csnn1)N1CCC2(CCN(Cc3cc(C(F)(F)F)cc(C(F)(F)F)c3)CC2)CC1	·	–	–	·	·
CC(C)=CCn1c2ccc(NC(=O)NCc3ccc(F)cc3)cc2c(=O)n1C	·	·	·	·	–
CCc1ccc(N2C(=O)C3C4C=CC(CC4)C3C2=O)cc1 (stereo unspecified)	–	–	–	–	–
CC1CN(S(=O)(=O)c2ccc(C(=O)Nc3nnc(-c4ccco4)o3)cc2)CC(C)O1 (stereo unspecified)	?	1µM	3.2µM	?	–
O=C(NC(=S)Nc1ccc2oc(-c3cccnc3)nc2c1)c1cccc(Cl)c1	–	20µM	–	?	–
CCOc1cc(OCC)c(C(=O)CCC(=O)O)cc1OCC	–	–	–	–	·
CN(C)CCNC(=O)c1ccccc1-c1cc2ccccc2c(=O)o1	–	–	–	–	–
COc1ccccc1NC(=O)c1nnn(CC(=O)Nc2ccccc2)c1N	–	?	–	–	–
COc1cc(-c2ccc3c(=O)c4ccccc4sc3c2)cc(OC)c1OC	0.651µM	·	·	3.66µM	–
CCOC(=O)c1c(NC(=O)CSc2nnnn2-c2ccccc2)sc2c1CC(C)(C)NC2(C)C	?	·	·	?	-62
COC(=O)CN1C(=S)N(Cc2ccccc2)C(=O)C1CC(=O)Nc1ccc(Br)cc1 (stereo unspecified)	?	?	–	18µM	–
CCCCNC(=O)C1C(c2ccc(OC)cc2)=Nc2ccccc2N1C(=O)Cc1cc(OC)cc(OC)c1 (stereo unspecified)	·	·	·	·	–
CC(C)(O)C1CC[C@@](C)([C@@H]2CC[C@]3(C)[C@H]2[C@H](O)CC2[C@@]4(C)CCC(O)C(C)(C)C4C(OC4OC(CO)C(O)C(O)C4O[C@@H]4OCC(O)C(O)C4O)C[C@]23C)O1 (stereo partly specified)	–	·	·	–	–
COc1ccc(OCC(=O)Nc2ccccc2N2CCCCC2)cc1	11.6µM	?	–	3.26µM	–
SMILES	SW480 rerep	RORg inh	Gal4-VP16 FLuc	MCF10A rerep	IL1B secr inh
Clc1ccc(-n2ncc3c(N4CCCCCC4)ncnc32)cc1	–	?	14µM	–	–
O=C(O)c1ccccc1-c1ccc(C(F)(F)F)cc1	–	–	–	–	·
CN(C)CCCNC(=O)C[C@H]1C[C@H](C(=O)N2CCCCC2)[C@@]2(C)c3[nH]c4cc(CCC(=O)N(C)C)ccc4c3CCN2C1=O	–	·	·	?	–
O=c1cc(-c2ccccc2Cl)oc2c([N+](=O)[O-])c(O)cc(O)c12	–	?	?	0.82µM	-74.0
Cc1nc2ccccc2n1CC(O)Cn1c2ccccc2c2ccccc21 (stereo unspecified)	?	?	?	?	-56.1
Cc1ccc(/C=C2\SC(=S)N(C3CCS(=O)(=O)C3)C2=O)o1 (stereo unspecified)	16µM	–	–	–	–
O=C(O)c1ccccc1Nc1ccnc(C(F)(F)F)c1	–	–	–	?	–
CC1(C(=O)Nc2ccc3c(c2)OCCO3)CCC(=O)N1C1CC1 (stereo unspecified)	·	·	·	·	–
CC(C)(C)c1ccc(C(=O)N2CCOC23CCCCC3)cc1	·	·	·	·	–
c1ccc(NC2=NCCN2CCC2CCCC2)cc1	–	–	–	–	–
CC(=O)C1=C(C)NC(SCC(=O)c2ccc(F)cc2)=C(C#N)C1c1ccco1 (stereo unspecified)	–	–	–	–	-85
Cc1cccc(COC[C@H](Cc2ccccc2)N2CCN(C(=O)c3ccc(C(F)(F)F)cc3)CCC2=O)c1	·	·	·	·	-66.6
CC1=CC(=O)C(C(C)C)=C/C1=N/OC(=O)c1cccc([N+](=O)[O-])c1	–	1µM	?	–	-100.6
Cc1ccsc1/C=N/n1c(-c2cccnc2)n[nH]c1=S	–	11µM	–	–	–
Cc1ccccc1Nc1cccc2nonc12	–	–	?	–	-51.8
C/C(=N\NC(N)=S)C1C2C3CC4C5CC(C42)C1C53 (stereo unspecified)	–	1.1µM	?	–	–
CN(C)C(CNC(=O)CCc1nc2sc3c(c2c(=O)[nH]1)CCCC3)c1ccccc1 (stereo unspecified)	–	·	·	–	–
COc1cc(-c2ccc3c(=O)c4ccccc4n(C)c3c2)cc(OC)c1OC	13µM	?	–	?	?
COC(=O)C/C=C\[C@@H](C)[C@@H](/C=N\O[C@@H](C)c1cn([C@H](CO)Cc2ccccc2)nn1)NS(=O)(=O)c1ccc(C)cc1	·	–[10 µM]	–[10 µM]	·	·
O=C(Cc1ccc2c(c1)OCCO2)Nc1cccc(S(=O)(=O)N2CCOCC2)c1	–	·	·	–	–
COc1ccc(-c2nnc(NC(=O)c3ccc4c(c3)OCCO4)o2)cc1	–	1.12µM	1.26µM	–	–
COc1ccc(OC)c(C(C)NC(=O)C23CC4CC(CC(C4)C2)C3)c1 (stereo unspecified)	–	–	–	–	–
CCOC(=O)CN1NC2(CCCCC2)NC1=S	–[9.22 µM]	16µM	?	–	–
O=C(Nc1ccc2c(c1)OCO2)c1ccc([N+](=O)[O-])cc1[N+](=O)[O-]	–	–	–	–	–
Cc1ccc(CC2CC(=O)N(c3nc4ccccc4s3)C2=O)cc1 (stereo unspecified)	–	–	–	–	–
O=C(CC[C@H]1O[C@@H](n2ccc(=O)[nH]c2=O)[C@H](O)[C@@H]1O)NCCN1CCOCC1	·	·	·	·	–
N=c1n(CCN2CCCCC2)c2ccccc2n1CC(O)COc1ccccc1 (stereo unspecified)	?	–	–	–	-56
Cc1cccc(NC2=Nc3ccccc3N3C2=Nc2c(c(C)nn2-c2ccccc2)C3c2ccc(O)c(O)c2)c1 (stereo unspecified)	7.3µM	–	–	?	–
CC(C)c1ccc(CN(C(=O)c2ccco2)C2CCS(=O)(=O)C2)cc1 (stereo unspecified)	–	–	–	–	–
